# In PMC8384837, “Expanding the binding specificity for RNA recognition by a PUF domain”:
# How the values were obtained:
# Experiment in all cases: yeast three-hybrid, YBZ-1, SC-Leu-His + 0.5 mM 3-AT, 4 days
# Conditions in all cases: tags: N-Gal4 AD-HA kept; label: inside an RPR1-promoter hybrid RNA with tandem MS2 sites; ssRNA
# PUM1 PUF domain R3-TRP = PUM1 PUF domain R3-TRP (Homo sapiens, UniProt Q14671 828-1176, C935T;Q939P)
# Outline: (§1)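 Sequencing with Illumina followed PCR amplification of the repeat regions from transformants grown four days on SC-Leu (input) or SC-Leu-His + 0.5 mM 3-AT (selection). The transformants were strain YBZ-1 with a LexA–MS2 coat fusion and a HIS3 reporter, carrying Pumilio-1 PUF domain libraries and matching RNA elements. The interaction score is the log change in variant frequency from input to selection, computed in log2 with a pseudocount of 1 for absent variants.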
# PUM1 PUF domain R3-FWR = PUM1 PUF domain R3-FWR (Homo sapiens, UniProt Q14671 828-1176, C935F;R936W;Q939R)
# Outline: as §1
# PUM1 PUF domain R4-WGW = PUM1 PUF domain R4-WGW (Homo sapiens, UniProt Q14671 828-1176, N971W;H972G;Q975W)
# Outline: as §1
# PUM1 PUF domain R5-LHR = PUM1 PUF domain R5-LHR (Homo sapiens, UniProt Q14671 828-1176, C1007L;R1008H;Q1011R)
# Outline: as §1
# PUM1 PUF domain R8-TRR = PUM1 PUF domain R8-TRR (Homo sapiens, UniProt Q14671 828-1176, N1122T;Y1123R;Q1126R)
# Outline: as §1
# PUM1 PUF domain R3-GFD = PUM1 PUF domain R3-GFD (Homo sapiens, UniProt Q14671 828-1176, C935G;R936F;Q939D)
# Outline: as §1
# PUM1 PUF domain R6-SWQ = molecular target: T1, PUM1 PUF domain R6-SWQ (Homo sapiens, UniProt Q14671 828-1176, N1043S;Y1044W)
# T1 sequence: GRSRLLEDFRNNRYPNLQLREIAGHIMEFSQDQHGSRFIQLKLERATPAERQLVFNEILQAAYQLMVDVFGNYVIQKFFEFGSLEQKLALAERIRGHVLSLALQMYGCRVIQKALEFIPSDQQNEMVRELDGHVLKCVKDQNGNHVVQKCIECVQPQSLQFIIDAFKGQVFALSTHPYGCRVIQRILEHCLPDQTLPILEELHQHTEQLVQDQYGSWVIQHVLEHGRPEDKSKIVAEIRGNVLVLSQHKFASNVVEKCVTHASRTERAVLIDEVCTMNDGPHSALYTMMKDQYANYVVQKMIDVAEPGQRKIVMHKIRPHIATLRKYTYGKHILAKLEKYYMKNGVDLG
# Outline: as §1
# PUM1 PUF domain R4-PHQ = PUM1 PUF domain R4-PHQ (Homo sapiens, UniProt Q14671 828-1176, N971P)
# Outline: as §1
# PUM1 PUF domain R7-CCR = PUM1 PUF domain R7-CCR (Homo sapiens, UniProt Q14671 828-1176, S1079C;N1080C;E1083R)
# Outline: as §1
# PUM1 PUF domain R1-KKT = PUM1 PUF domain R1-KKT (Homo sapiens, UniProt Q14671 828-1176, S863K;R864K;Q867T)
# Outline: as §1
sequence,measurement,setting,value
GGCUAGAACUAGUGGAUCCCCCGGCGCCCGGCGGCUCGAGCCCGGGUAAGUGUAAUUAGUCUGCAUGCCGCCGGGCGCCAUGCCUGCAGGUCGACUCUAGAAAACAUG,binding signal,PUM1 PUF domain R3-TRP,1.29 log2 enrichment (interaction score)
same,binding signal,PUM1 PUF domain R3-FWR,2.94 log2 enrichment (interaction score)
GGCUAGAACUAGUGGAUCCCCCGGCGCCCGGCGGCUCGAGCCCGGGUAAGUGUAAAUAGUCUGCAUGCCGCCGGGCGCCAUGCCUGCAGGUCGACUCUAGAAAACAUG,binding signal,PUM1 PUF domain R3-TRP,4.51 log2 enrichment (interaction score)
same,binding signal,PUM1 PUF domain R4-WGW,3.2 log2 enrichment (interaction score)
same,binding signal,PUM1 PUF domain R5-LHR,3.11 log2 enrichment (interaction score)
same,binding signal,PUM1 PUF domain R3-FWR,0.88 log2 enrichment (interaction score)
same,binding signal,PUM1 PUF domain R8-TRR,1.14 log2 enrichment (interaction score)
same,binding signal,PUM1 PUF domain R3-GFD,5.65 log2 enrichment (interaction score)
GGCUAGAACUAGUGGAUCCCCCGGCGCCCGGCGGCUCGAGCCCGGGUAAGUGGAAAUAGUCUGCAUGCCGCCGGGCGCCAUGCCUGCAGGUCGACUCUAGAAAACAUG,binding signal,PUM1 PUF domain R6-SWQ,3.61 log2 enrichment (interaction score)
GGCUAGAACUAGUGGAUCCCCCGGCGCCCGGCGGCUCGAGCCCGGGUAAGUGUAUAUAGUCUGCAUGCCGCCGGGCGCCAUGCCUGCAGGUCGACUCUAGAAAACAUG,binding signal,PUM1 PUF domain R4-PHQ,7.3 log2 enrichment (interaction score)
same,binding signal,PUM1 PUF domain R4-WGW,3.62 log2 enrichment (interaction score)
GGCUAGAACUAGUGGAUCCCCCGGCGCCCGGCGGCUCGAGCCCGGGUAAGUGAAAAUAGUCUGCAUGCCGCCGGGCGCCAUGCCUGCAGGUCGACUCUAGAAAACAUG,binding signal,PUM1 PUF domain R6-SWQ,2.27 log2 enrichment (interaction score)
GGCUAGAACUAGUGGAUCCCCCGGCGCCCGGCGGCUCGAGCCCGGGUAAGUGUACAUAGUCUGCAUGCCGCCGGGCGCCAUGCCUGCAGGUCGACUCUAGAAAACAUG,binding signal,PUM1 PUF domain R4-PHQ,2.14 log2 enrichment (interaction score)
same,binding signal,PUM1 PUF domain R4-WGW,2 log2 enrichment (interaction score)
GGCUAGAACUAGUGGAUCCCCCGGCGCCCGGCGGCUCGAGCCCGGGUAAGCGUAAAUAGUCUGCAUGCCGCCGGGCGCCAUGCCUGCAGGUCGACUCUAGAAAACAUG,binding signal,PUM1 PUF domain R8-TRR,2.73 log2 enrichment (interaction score)
GGCUAGAACUAGUGGAUCCCCCGGCGCCCGGCGGCUCGAGCCCGGGUAAGUCUAAAUAGUCUGCAUGCCGCCGGGCGCCAUGCCUGCAGGUCGACUCUAGAAAACAUG,binding signal,PUM1 PUF domain R7-CCR,3.07 log2 enrichment (interaction score)
GGCUAGAACUAGUGGAUCCCCCGGCGCCCGGCGGCUCGAGCCCGGGUAAGUGUAAAUCGUCUGCAUGCCGCCGGGCGCCAUGCCUGCAGGUCGACUCUAGAAAACAUG,binding signal,PUM1 PUF domain R1-KKT,3.84 log2 enrichment (interaction score)
